Counter-ions that a name gives are not always drawn. ± gives the standard deviation of the averaged measurements. Whole data set: some 2,000 compounds, median “relative cell viability vs DMSO, compound alone” near 1.1, cut for the lowest 2% near 0.29. This is one part of a sample in which the lowest values are shown more often than they occur.

The assay has as its system TE10. The assay can be described thus: relative cell viability vs DMSO, compound alone (fraction); TE10 is an esophageal squamous carcinoma line; higher = less cytotoxic. As to conditions: 2 µM; 48 h. On the procedure: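 TE10 ESCC cells (1,000/well, 384-well plates) were treated with Selleck bioactive library compounds at 2 uM alone for 48 h. Viability was read by CellTiter-Glo and expressed relative to DMSO wells. Two technical replicates (A, B).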
Take `CC(C)c1nc(CN(C)C(=O)N[C@@H](CCN2CCOCC2)C(=O)N[C@H](CC[C@H](Cc2ccccc2)NC(=O)OCc2cncs2)Cc2ccccc2)cs1` [Cobicistat (GS-9350)]: the relative cell viability turned out to be 1.11 ± 0.05. The figure for `O=C(Cc1ccc(-c2ccc(OCCN3CCOCC3)cc2)cn1)NCc1ccccc1` is 0.816 ± 0.05; for `COC[C@H](NC(=O)c1cnc(C)s1)C(=O)N[C@@H](COC)C(=O)N[C@@H](Cc1ccccc1)C(=O)[C@@]1(C)CO1` [Oprozomib (ONX 0912)] it is 0.0586 ± 0.0043; for `COC(=O)[C@H](Cc1ccccc1)NC(=O)[C@@H](N)CC(=O)O` [Aspartame] it is 1.06 ± 0.036. The figure for `CC(=O)NC(Cc1ccc(O)cc1)C(=O)NC(CCCN=C(N)N)C(=O)NC(Cc1ccccc1)C(N)=O` (stereo unspecified) is 0.828 ± 0.052; for `C[C@H](N[C@@H](CCc1ccccc1)C(=O)O)C(=O)N1CCC[C@H]1C(=O)O` [Enalaprilat Dihydrate] it is 1.12 ± 0.029.

`CC(C)CC(CC(=O)NO)C(=O)N[C@@H](Cc1ccc2ccccc2c1)C(=O)N[C@@H](C)C(=O)NCCN` (stereo partly specified) yielded a relative cell viability of 1.04 ± 0.077. Next, `CC(C)C[C@H](NC(=O)[C@H](CCc1ccccc1)NC(=O)CN1CCOCC1)C(=O)N[C@@H](Cc1ccccc1)C(=O)N[C@@H](CC(C)C)C(=O)[C@@]1(C)CO1` [Carfilzomib (PR-171)]: 0.0894 ± 0.0027; `COc1ccc(C[C@H](NC(=O)[C@H](C)NC(=O)CN2CCOCC2)C(=O)N[C@@H](Cc2ccccc2)C(=O)[C@@]2(C)CO2)cc1`: 0.0804 ± 0.0014.

Compound `O=C(NCC1(c2nc(-c3ccccc3)cs2)CCOCC1)c1cccc(-c2noc(C(F)(F)F)n2)c1` came in with a relative cell viability of 0.8055 ± 0.0031.

As to `C/C(=N\NC(=O)c1cccc(S(=O)(=O)N2CCOCC2)c1)c1cc(Cl)ccc1O`, the relative cell viability was 0.87899 ± 0.00067. The figure for `CC1(COc2ccc3c(c2)ncn3-c2ccc3cccc(N4CCC(N)CC4)c3n2)COC1` is 1.1 ± 0.033. The figure for `O=C(NCc1ccc(Oc2ccccc2)cc1)c1nc(-c2cc(Br)c(O)c(Br)c2)no1` is 1.17 ± 0.012; for `CNC(=C[N+](=O)[O-])NCCSCc1csc(CN(C)C)n1` [Nizatidine] it is 1.08 ± 0.056; for `CC(=O)N[C@H]1[C@H]([C@H](O)[C@H](O)CO)OC(C(=O)O)=C[C@@H]1NC(=N)N` [Zanamivir] it is 1.13 ± 0.049.

For the compound `CO/N=C(\C(=O)N[C@@H]1C(=O)N2C(C(=O)OCOC(=O)C(C)(C)C)=C(/C=C\c3scnc3C)CS[C@H]12)c1csc(N)n1` [Cefditoren Pivoxil], the relative cell viability turned out to be 0.991 ± 0.099.

Compound `C[C@]12C=CC(=O)C=C1CC[C@H]1[C@@H]3C[C@@H](O)[C@](O)(C(=O)CO)[C@@]3(C)C[C@H](O)[C@@]12F` [Triamcinolone] came in with a relative cell viability of 0.9665 ± 0.0039. Regarding `OC[C@@H](O)[C@@H](O)[C@@H](O)CO` [Ribitol], the relative cell viability turned out to be 1.126 ± 0.0056. Next, `CC(C)(C)C(=O)Nc1ccc2c(c1)C(=O)C(=O)c1ccccc1-2`: 0.0653 ± 0.0041. Next, `CC(=O)Nc1ccccc1` [Acetanilide]: 0.976 ± 0.25. Turning to `CC1=CC(=O)c2ccccc2C1=O` [Menadione], the relative cell viability is 0.981 ± 0.01. The figure for `O=C(Nc1cccc(C(F)(F)F)c1)Nc1cc(S(=O)(=O)NC2CC2)ccc1-c1ccsc1` is 0.982 ± 0.031; for `Cn1c2ccccc2c2c3c(c4c5ccccc5n(CCC#N)c4c21)CNC3=O` it is 1 ± 0.081; for `CN1CCc2nc(C(=O)N[C@@H]3C[C@@H](C(=O)N(C)C)CC[C@@H]3NC(=O)C(=O)Nc3ccc(Cl)cn3)sc2C1` [Edoxaban] it is 1.09 ± 0.014.

Compound `NC(=O)C1CCCc2c1[nH]c1ccc(Cl)cc21` (stereo unspecified) [EX 527 (Selisistat)] returned a relative cell viability of 0.983 ± 0.2.

`CCOC(=O)c1ccc(NC(=O)O[C@H]2[C@H](OC(=O)Nc3ccc4c(c3)OCO4)[C@@H](OC(=O)Nc3ccc4c(c3)OCO4)[C@@H](OC)O[C@@H]2CO)cc1`: the relative cell viability stood at 1.16 ± 0.047.

With `Cn1cc(-c2ccc3ncc(Cc4ccc5ncccc5c4)n3n2)cn1`, the relative cell viability is 1.13 ± 0.055. Next, `COc1ccc(C[C@H](N)C(=O)N[C@H]2[C@@H](O)[C@H](n3cnc4c(N(C)C)ncnc43)O[C@@H]2CO)cc1` [Puromycin 2HCl]: 0.133 ± 0.042; `COc1nc(N)nc2c1ncn2[C@@H]1O[C@H](CO)[C@@H](O)[C@@H]1O` [Nelarabine]: 1.11 ± 0.05; `CNc1ncnc2c1ncn2[C@@H]1O[C@H](CO)[C@@H](O)[C@H]1O` [N6-methyladenosine (m6A)]: 0.9679 ± 0.0062. Next, `CN(C)Cc1cccc(N=C(c2ccccc2)c2c(O)[nH]c3cc(C(=O)N(C)C)ccc23)c1`: 0.903 ± 0.035; `COc1cc2c(NC3CCN(CC4CCCCC4)CC3)nc(N3CCCN(C(C)C)CC3)nc2cc1OCCCN1CCCCC1`: 1 ± 0.13; `O=C(O)CCCC[C@@H]1SC[C@@H]2NC(=O)N[C@@H]21` [Biotin (Vitamin B7)]: 0.999 ± 0.036. Next, `CN[C@@H]1[C@H](O)[C@H](NC)[C@H]2O[C@@]3(O)C(=O)C[C@@H](C)O[C@H]3O[C@@H]2[C@H]1O` [Spectinomycin HCl]: 1.03 ± 0.12.

The compound `CN(C)c1cc(NC(=O)CNC(C)(C)C)c(O)c2c1CC1CC3C(N(C)C)C(=O)C(C(N)=O)=C(O)C3(O)C(=O)C1=C2O` (stereo unspecified) [Tigecycline] yielded a relative cell viability of 1.111 ± 0.0089. Next, `O=C(/C=C/c1cccc(S(=O)(=O)Nc2ccccc2)c1)NO` [Belinostat (PXD101)]: 0.216 ± 0.0062; `O=C(C=Cc1ccccc1)NC(NC(=S)Nc1ccc(Cl)cc1)C(Cl)(Cl)Cl` (stereo unspecified): 1.07 ± 0.03.

In the case of `Cn1cc(/C=C/C(=O)c2cccc(F)c2)cc1/C=C/C(=O)NO`, the relative cell viability stood at 1.11 ± 0.077. Next, `CC(=O)Oc1cc2c(s1)CCN(C(C(=O)C1CC1)c1ccccc1F)C2` (stereo unspecified) [Prasugrel]: 1.139 ± 0.0097; `COc1cc(Nc2ncc(F)c(Nc3ccc4c(n3)NC(=O)C(C)(C)O4)n2)cc(OC)c1OC` [R406 (free base)]: 0.844 ± 0.051. The figure for `COc1cc(Nc2ncc(F)c(Nc3ccc4c(n3)NC(=O)C(C)(C)O4)n2)cc(OC)c1OC` is 0.96 ± 0.015.

`Cc1c(C(=O)Nc2ccc(N3CCC(N4CCOCC4)CC3)c(C#N)c2)cnn1-c1ccc(Cl)cc1` returned a relative cell viability of 1.08 ± 0.024. Next, `Cc1c(C(=O)Nc2ccc(Oc3ccnc4[nH]cc(-c5ccccc5)c34)c(F)c2)c(=O)n(-c2ccc(F)cc2)n1C`: 1 ± 0.027; `Nc1nc(N)c(N=O)c(OCC2CCCCC2)n1`: 1.03 ± 0.023.

With `O=C(Cc1ccccc1)Nc1nnc(CCSCCc2nnc(NC(=O)Cc3ccccc3)s2)s1`, the relative cell viability worked out at 0.866 ± 0.049. The figure for `CCCc1nn(C)c2c(=O)[nH]c(-c3cc(S(=O)(=O)N4CCN(C)CC4)ccc3OCC)nc12` [Sildenafil Citrate] is 1.2 ± 0.029. The figure for `CC(C)(C)c1ccc(S(=O)(=O)/C=C/C#N)cc1` is 0.0635 ± 0.0029. Next, `Cc1ccc(S(=O)(=O)C=CC#N)cc1`: 0.063 ± 0.0047; `CNc1nc(-c2ccc3c(N)n[nH]c3c2)cc(N2C[C@@H](C(=O)NC3CCCCC3)CC[C@H]2C)n1`: 1.05 ± 0.037. Regarding `COc1c(N2C[C@@H]3CCCN[C@@H]3C2)c(F)cc2c(=O)c(C(=O)O)cn(C3CC3)c12` [Moxifloxacin HCl], the relative cell viability was 1.18 ± 0.016. The figure for `C[C@]12CC[C@@H]3c4ccc(O)cc4CC[C@H]3[C@@H]1CC[C@@H]2OC(=O)CCC1CCCC1` [Estradiol Cypionate] is 1.13 ± 0.085. The figure for `Cn1cc(-c2[nH]c3cc(NC(=O)[C@H](N)C4CCCCC4)cc4c3c2C=NNC4=O)cn1` is 1.05 ± 0.075; for `CCOc1cc([C@@H](CS(C)(=O)=O)N2C(=O)c3cccc(NC(C)=O)c3C2=O)ccc1OC` it is 0.887 ± 0.18.

Consider `CC(C)c1nc(CN(C)C(=O)N[C@H](C(=O)N[C@@H](Cc2ccccc2)C[C@H](O)[C@H](Cc2ccccc2)NC(=O)OCc2cncs2)C(C)C)cs1` [Ritonavir], for which the relative cell viability worked out at 1.13 ± 0.062. Next, `CC(C)C[C@@H](C=O)NC(=O)[C@H](CC(C)C)NC(=O)[C@H](CC(C)C)NC(=O)OCc1ccccc1`: 0.0786 ± 0.0013; `CC(NC(=O)C(Cc1ccccc1)NC(=O)OCc1ccccc1)C(=O)CF` (stereo unspecified): 1.14 ± 0.064; `CCCC[C@@H](C=O)NC(=O)[C@H](CC(C)C)NC(=O)OCc1ccccc1` [Calpeptin]: 1 ± 0.021. The figure for `CCCCC(=O)O[C@]1(C(=O)CO)[C@@H](C)C[C@H]2[C@@H]3CCC4=CC(=O)C=C[C@]4(C)[C@@]3(F)[C@@H](O)C[C@@]21C` [Betamethasone valerate (Betnovate)] is 0.865 ± 0.078. The figure for `COc1cc(Nc2nc3ccccc3nc2NS(=O)(=O)c2ccc(NC(=O)c3ccc(C)c(OC)c3)cc2)cc(OC)c1` is 1.15 ± 0.067; for `O=C(c1cn(Cc2cncn2Cc2ccc(Br)cc2)cc1-c1cccc2ccccc12)N1CCOCC1` it is 0.958 ± 0.015; for `CCc1cc(/C(C)=N/OCc2ccc(C3CCCCC3)c(C(F)(F)F)c2)ccc1CN1CC(C(=O)O)C1` [BAF312 (Siponimod)] it is 1.1 ± 0.07. Take `O=C(O)c1cc(/N=N/c2ccc(O)c(C(=O)O)c2)ccc1O` [Olsalazine Sodium]: the relative cell viability was 1.12 ± 0.12. As to `CC(C)CCNC(=O)[C@H](CC(C)C)NC(=O)[C@H]1O[C@@H]1C(=O)O` [Loxistatin Acid (E-64C)], the relative cell viability turned out to be 1.1 ± 0.019. Next, `CC(=O)N[C@@H](CC(C)C)C(=O)N[C@@H](CC(C)C)C(=O)N[C@H](C=O)CCCNC(=N)N` [Leupeptin Hemisulfate]: 1.09 ± 0.015; `CCCCC(C=O)NC(=O)C(CC(C)C)NC(=O)C(CC(C)C)NC(C)=O` (stereo unspecified): 0.266 ± 0.011. Next, `Cc1ccc(C(=O)Nc2cccc(C(F)(F)F)c2)cc1Nc1nc(-c2cccnc2)nc2c1cnn2C`: 1.13 ± 0.043; `Cc1cnc(NC(=O)C2=C(O)c3ccccc3S(=O)(=O)N2C)s1` [Meloxicam]: 1.11 ± 0.045. For `CC(=O)O[C@]1(C(C)=O)CC[C@H]2[C@@H]3C[C@H](C)C4=CC(=O)C=C[C@]4(C)[C@@]3(F)[C@@H](O)C[C@@]21C` [Fluorometholone Acetate], the relative cell viability was determined as 0.914 ± 0.099. Next, `CCCCC(=O)O[C@H]1CC[C@H]2[C@@H]3CCc4cc(O)ccc4[C@H]3CC[C@]12C` [Estradiol valerate]: 1.07 ± 0.1; `Cc1ccc(NC(=O)c2ccc(CN3CCN(C)CC3)cc2)cc1Nc1nc(-c2cccnc2)cs1` [Masitinib (AB1010)]: 1.084 ± 0.0069. The figure for `CC(C)(C)c1cc(NC(=O)Nc2ccc(-c3cn4c(n3)sc3cc(OCCN5CCOCC5)ccc34)cc2)no1` [Quizartinib (AC220)] is 0.594 ± 0.04.

The record behind these values is the supplement of paper PMC10670038.
